Measured values published in PubChem BioAssay (EPA / NIEHS).
Active and inactive are the calls of the source. Rule for the calls: active = hit-call score of the fitted dose curve at least 0.9, where 1 is the maximum; inactive = score below 0.9.

assay: CCTE_Shafer_MEA_acute_spike_number: CCTE's Neural Acute Assay for Total Number of Spikes, Shafer Lab (AID 2284008);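 for AC50: curve fitted for decrease in spike count so AC50 reflects inhibitors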
Procedure, shortened: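 Total spike count from 40 min recordings before and during compound exposure (0.03-40 uM), given as per-well percent change. Cortical cultures from rat, DIV 13 or 15, 37 C; adaptive detection threshold 8x rms noise.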

SMILES | AC50 | outcome
Nc1cccc(N)n1 | 5.05 nM (active) | –
C1CNCCN1 | – | inactive
CC(C)C(=O)OCCc1ccccc1 | – | inactive
Cc1c(C(=O)c2c[nH]n(C)c2=O)ccc(S(C)(=O)=O)c1C1=NOCC1 | – | inactive
CC/C=C\CCOC(=O)c1ccccc1O | – | inactive
CC(CCC(=O)O)(c1ccc(O)cc1)c1ccc(O)cc1 | – | inactive
CC1(C)CC(O)CC(C)(C)N1[O] | – | inactive
Oc1ccccc1Cc1ccccc1O | 207 nM (active) | –
CCCC(C)C(=O)OCC (stereo unspecified) | – | inactive

assay: CCTE_Shafer_MEA_acute_firing_rate_mean: CCTE's Neural Acute Assay for Mean Firing Rate, Shafer Lab (AID 2284009);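 note: analyzed for loss of signal so actives lower firing rate relative to DMSO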
Procedure, shortened: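 Primary rat cortical neurons on 16-electrode MEA wells were exposed on DIV 13 or 15 to compound (0.03-40 uM). Spike counts per recording time, averaged over electrodes, were compared between 40-min baseline and 40-min post-exposure recordings as percent change.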

SMILES | AC50 | outcome
Nc1cccc(N)n1 | 3.19 nM (active) | –
C1CNCCN1 | – | inactive
CC(C)C(=O)OCCc1ccccc1 | – | inactive
Cc1c(C(=O)c2c[nH]n(C)c2=O)ccc(S(C)(=O)=O)c1C1=NOCC1 | – | inactive
CC/C=C\CCOC(=O)c1ccccc1O | – | inactive
CC(CCC(=O)O)(c1ccc(O)cc1)c1ccc(O)cc1 | – | inactive
CC1(C)CC(O)CC(C)(C)N1[O] | – | inactive
Oc1ccccc1Cc1ccccc1O | 207 nM (active) | –
CCCC(C)C(=O)OCC (stereo unspecified) | – | inactive

assay: CCTE_Harrill_HTTr_Viability_MCF7: CCTE's 6-hour Cell Viability Assessment for the High-Throughput Transcriptomics (HTTr) Platform, in MCF-7 cells cultured in DMEM + 10% fetal bovine serum, Harrill Lab (AID 2284010)
Procedure, shortened: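 PI exclusion, high-content imaging; 8-pt dilution series, 6 h exposure; bidirectional fit vs DMSO (neg. ctrl/baseline); gain of signal = loss of membrane integrity.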

SMILES | outcome | AC50
COC(Cc1ccccc1)OC | inactive | –
CC(C)CO | inactive | –
C1CNCCN1 | inactive | –
CC(=O)c1ccc(S(=O)(=O)NC(=O)NC2CCCCC2)cc1 | inactive | –
CC(=O)CCC=C(C)C | inactive | –
O=C(OCc1ccccc1)c1ccc(O)cc1 | inactive | –
NNS(=O)(=O)c1ccc(Oc2ccc(S(=O)(=O)NN)cc2)cc1 | inactive | –
Cc1c(C(=O)c2c[nH]n(C)c2=O)ccc(S(C)(=O)=O)c1C1=NOCC1 | inactive | –
CC(=O)OCCc1ccccc1 | inactive | –
COC(=O)C=Cc1ccccc1 | inactive | –
CCCCCCCC(=O)OCC(COC(=O)CCCCCCC)OC(=O)CCCCCCC | inactive | –
CC/C=C\CCOC(=O)c1ccccc1O | inactive | –
CC1CCC(=O)C1=O (stereo unspecified) | inactive | –
CC1(C)CC(O)CC(C)(C)N1[O] | inactive | –
Nc1ccc(C(=O)O)cc1 | inactive | –
C1CCSC1 | inactive | –
c1ccc2cnccc2c1 | inactive | –

SMILES | outcome | AC50
CC(C)(C)NC(=O)[C@H]1CC[C@H]2[C@@H]3CC[C@H]4NC(=O)C=C[C@]4(C)[C@H]3CC[C@]12C | inactive | –
CC(=O)CC(=O)Nc1ccccc1C | inactive | –
CC(=O)CCC1=C(C)CCCC1(C)C | inactive | –
CCCCCC(=O)OCC | inactive | –
N=C1C=CC(=C(c2ccc(N)cc2)c2ccc(N)cc2)C=C1 | – | 1060 nM (active)
Oc1ccccc1Cc1ccccc1O | inactive | –
C=C(C)[C@@H]1CC=C(C)CC1 | inactive | –
C=C[C@@]1(C)CC(=O)[C@]2(O)[C@@]3(C)[C@@H](O)CCC(C)(C)[C@@H]3[C@H](O)[C@H](OC(C)=O)[C@@]2(C)O1 | inactive | –
CCCc1ccc(O)c(OC)c1 | inactive | –
O=C(O[C@@H]1Cc2c(O)cc(O)cc2O[C@@H]1c1cc(O)c(O)c(O)c1)c1cc(O)c(O)c(O)c1 | inactive | –
O=C(O)CCC(=O)O | inactive | –
Cc1noc(NS(=O)(=O)c2ccc(N)cc2)c1C | inactive | –
CCC(C)C(=O)OC (stereo unspecified) | inactive | –
Cc1c[nH]c(=O)[nH]c1=O | inactive | –
CCCCCCCCCCCCC | inactive | –
CCCC(C)C(=O)OCC (stereo unspecified) | inactive | –
